The campaign covered roughly 5,500 compounds. About 2,000 (36%) were called active. Inconclusive results (about 18%) are left out. No stated cut-off is given here; in the data, active means normalized growth mostly below about 0.91 (no sharp cut-off); inconclusive means no clear call, values can overlap the other calls; inactive means mostly above about 0.92. The list shows a part of the results.
Experiment: chemical genetic growth profiling, strain panel (AID 1159580);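 further: tested at 20 µM; growth read once vehicle control cultures reached saturation at 30 °C; 1 = growth at the plate median or of vehicle wells; lower values mean less growth of the strain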
Conditions: S. cerevisiae deletion strains, growth OD
[1] = locus YAR019C, strain CDC15, hits give low values
[2] = locus YBL105C, strain PKC1, hits give low values
[3] = locus YBR135W, strain CKS1, hits give low values
[4] = locus YBR136W, strain MEC1, hits give low values
[5] = locus YBR160W, strain CDC28, hits give low values
[6] = locus YDL017W, strain CDC7, hits give low values
[7] = locus YDL028C, strain MPS1, hits give low values
[8] = locus YDL101C, strain DUN1, hits give low values
[9] = locus YDL108W, strain KIN28, hits give low values
[10] = locus YDL132W, strain cdc53, hits give low values
[11] = locus YDL214C, strain PRR2, hits give low values
[12] = locus YDR052C, strain DBF4, hits give low values
[13] = locus YDR054C, strain cdc34, hits give low values
[14] = locus YDR226W, strain ADK1, hits give low values
[15] = locus YDR477W, strain SNF1, hits give low values
[16] = locus YER123W, strain YCK3, hits give low values
[17] = locus YER133W, strain GLC7, hits give low values
[18] = locus YFL009W, strain cdc4, hits give low values
[19] = locus YFL029C, strain CAK1, hits give low values
[20] = locus YFR003C, strain YPI1, hits give low values
[21] = locus YFR019W, strain FAB1, hits give low values
[22] = locus YFR028C, strain CDC14, hits give low values
[23] = locus YGR040W, strain KSS1, hits give low values
[24] = locus YGR052W, strain FMP48, hits give low values
[25] = locus YGR092W, strain DBF2, hits give low values
[26] = locus YHR030C, strain SLT2, hits give low values
[27] = locus YHR079C, strain IRE1, hits give low values
[28] = locus YHR082C, strain KSP1, hits give low values
[29] = locus YHR205W, strain SCH9, hits give low values
[30] = locus YIL147C, strain SLN1, hits give low values
[31] = locus YJL095W, strain BCK1, hits give low values
[32] = locus YJL128C, strain PBS2, hits give low values
[33] = locus YJL157C, strain FAR1, hits give low values
[34] = locus YJR016C, strain ILV3, hits give low values
[35] = locus YJR066W, strain TOR1 (second series), hits give low values
[36] = locus YJR066W, strain TOR1, hits give low values
[37] = locus YKL048C, strain ELM1, hits give low values
[38] = locus YKL067W, strain YNK1, hits give low values
[39] = locus YKL101W, strain HSL1, hits give low values
[40] = locus YKL193C, strain SDS22, hits give low values
[41] = locus YKL203C, strain TOR2, hits give low values
[42] = locus YLR113W, strain HOG1, hits give low values
[43] = locus YLR133W, strain CKI1, hits give low values
[44] = locus YLR403W, strain SFP1, hits give low values
[45] = locus YML070W, strain DAK1, hits give low values
[46] = locus YMR001C, strain CDC5, hits give low values
[47] = locus YMR205C, strain PFK2 (second series), hits give low values
[48] = locus YMR277W, strain FCP1, hits give low values
[49] = locus YNL006W, strain LST8, hits give low values
[50] = locus YNL020C, strain ARK1, hits give low values
[51] = locus YNL161W, strain CBK1, hits give low values
[52] = locus YNL183C, strain NPR1, hits give low values
[53] = locus YNL207W, strain RIO2, hits give low values
[54] = locus YNL222W, strain SSU72, hits give low values
[55] = locus YNL307C, strain MCK1 (second series), hits give low values
[56] = locus YOL078W, strain AVO1, hits give low values
[57] = locus YOL136C, strain PFK27, hits give low values
[58] = locus YOR061W, strain CKA2, hits give low values
[59] = locus YOR119C, strain RIO1, hits give low values
[60] = locus YOR231W, strain MKK1, hits give low values
[61] = locus YOR329C, strain SCD5, hits give low values
[62] = locus YPL031C, strain PHO85, hits give low values
[63] = locus YPL153C, strain RAD53, hits give low values
[64] = locus YPL204W, strain HRR25, hits give low values
[65] = locus YPL209C, strain IPL1, hits give low values
[66] = locus YPL256C, strain CLN2, hits give low values
[67] = locus YPR025C, strain CCL1, hits give low values
[68] = locus YPR106W, strain ISR1, hits give low values
[69] = locus YPR111W, strain DBF20, hits give low values
[70] = strain NNK1, hits give low values
[71] = strain TSCII, hits give low values

Measured: normalized growth

COC(=O)c1sccc1S(=O)(=O)Nc1cc(C(F)(F)F)cc(C(F)(F)F)c1
inactive: [1] 0.973 | [2] 0.967 | [3] 0.974 | [4] 0.974 | [5] 0.962 | [6] 0.973 | [7] 0.979 | [8] 0.957 | [9] 0.97 | [10] 0.967 | [11] 0.962 | [12] 0.969 | [13] 0.98 | [14] 0.971 | [15] 0.985 | [16] 0.936 | [17] 0.981 | [18] 0.965 | [19] 0.965 | [20] 0.974 | [21] 0.955 | [22] 0.962 | [23] 0.971 | [24] 1.03 | [25] 0.977 | [26] 1.07 | [27] 1.02 | [28] 1.06 | [29] 0.947 | [30] 0.978 | [31] 1.01 | [32] 0.9 | [33] 0.963 | [34] 0.97 | [35] 0.942 | [36] 1.07 | [37] 0.95 | [38] 0.956 | [39] 0.958 | [40] 0.969 | [41] 1.04 | [42] 0.902 | [43] 0.962 | [44] 0.966 | [45] 0.935 | [46] 0.972 | [47] 0.946 | [48] 0.971 | [49] 0.985 | [50] 0.956 | [51] 0.967 | [52] 0.997 | [53] 0.97 | [54] 0.961 | [55] 0.943 | [56] 0.971 | [57] 0.938 | [58] 0.955 | [59] 1.05 | [60] 0.934 | [61] 0.972 | [62] 0.987 | [63] 0.973 | [64] 0.97 | [65] 0.965 | [66] 0.967 | [67] 0.969 | [68] 0.955 | [69] 0.938 | [70] 0.974 | [71] 0.972

O=S(=O)(Nc1cc(C(F)(F)F)cc(C(F)(F)F)c1)c1ccc(Cl)s1
inactive: [1] 0.927 | [2] 0.921 | [3] 0.93 | [4] 0.922 | [5] 0.923 | [6] 0.925 | [7] 0.928 | [8] 0.942 | [9] 0.939 | [10] 0.925 | [11] 0.818 | [13] 0.926 | [14] 0.914 | [15] 0.808 | [16] 0.622 | [17] 0.83 | [18] 0.92 | [19] 0.928 | [20] 0.927 | [22] 0.927 | [23] 0.835 | [24] 0.619 | [29] 0.808 | [30] 0.927 | [31] 0.605 | [32] 0.906 | [33] 0.802 | [34] 0.921 | [35] 0.856 | [36] 0.668 | [38] 0.841 | [40] 0.933 | [41] 0.786 | [43] 0.772 | [44] 0.837 | [45] 0.718 | [46] 0.93 | [47] 0.852 | [48] 0.931 | [49] 0.941 | [50] 0.726 | [51] 0.927 | [52] 0.568 | [53] 0.914 | [54] 0.934 | [55] 0.645 | [56] 0.923 | [58] 0.836 | [59] 0.838 | [61] 0.927 | [62] 0.706 | [65] 0.927 | [67] 0.929 | [68] 0.934 | [69] 0.923 | [70] 0.919 | [71] 0.917
active: [12] 0.891 | [21] 0.772 | [25] 0.369 | [26] 0.246 | [27] 0.51 | [28] 0.48 | [37] 0.701 | [39] 0.685 | [42] 0.55 | [57] 0.67 | [60] 0.558 | [63] 0.617 | [64] 0.628 | [66] 0.475
